Inconclusive results are not listed. Calls of active or inactive are those of the source. Unless noted, calls come from the whole dose curve; as a rule, active = well fitted curve in the direction sought with a large enough effect in the repeat runs; inconclusive = weak or mixed curves; inactive = no such curve, though single readings can be large; an effect the other way counts as inactive or inconclusive.

Drawing on PubChem BioAssay (Tox21), this text covers outcome and Potency for seven compounds.

Experiment [1] is described as follows: qHTS assay to test for compound auto fluorescence at 535 nm (green) in HEK293 cells (AID 720680). Background: In qHTS, concentration-response curves come from the screen itself.
Experiment [2] is described as follows: qHTS assay to test for compound auto fluorescence at 460 nm (blue) in HEK293 cell free culture (AID 720681). Summed up: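 Test compounds were pinned into cell-free culture medium (DMEM with 10% FBS) and fluorescence was read directly at Ex/Em 405/460 nm. Signals were expressed as fluorescence equivalents of triamterene, with DMSO vehicle as control.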
A short description of experiment [3]: qHTS assay to test for compound auto fluorescence at 535 nm (green) in HEK293 cell free culture (AID 720682). The procedure, abridged: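 No cells present: wells hold DMEM supplemented with 10% FBS, into which compound or vehicle is pinned. Green emission is then recorded (485 nm excitation, 535 nm emission) and scaled to fluorescein.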
Experiment [4] can be described thus: qHTS assay to test for compound auto fluorescence at 590 nm (red) in HEK293 cell free culture (AID 720683). Summed up: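 Tox21 10K library compounds were pinned into cell-free DMEM with 10% FBS and fluorescence was read at excitation 540 nm. Activity is expressed as Rose Bengal sodium equivalency.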
A short description of experiment [5]: qHTS assay to test for compound auto fluorescence at 590 nm (red) in HepG2 cell free culture (AID 720684). Summed up:
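Measured in medium alone (MEM containing 10% FBS) following pintool addition of compound; emission at 590 nm with 540 nm excitation, referenced to Rose Bengal sodium.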

Experiment [6] in a line: qHTS assay to test for compound auto fluorescence at 535 nm (green) in HepG2 cell free culture (AID 720686).
A short description of experiment [7]: qHTS assay to test for compound auto fluorescence at 460 nm (blue) in HepG2 cells (AID 720687). The procedure, abridged:
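Cells (2,000/well in MEM with 10% FBS) attached overnight at 37 C, then were exposed to compound or DMSO for 1 hr at 37 C, 5% CO2. Fluorescence read at Ex/Em 405/460 nm, expressed as triamterene-equivalent signal.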

In experiment [8] the target is Glucocorticoid receptor (Homo sapiens) (UniProt P04150). As to the kind of experiment: qHTS assay to identify small molecule agonists of the glucocorticoid receptor (GR) signaling pathway (AID 720691; active = well fitted activation curve with a large enough effect in the signal ratio in the repeat runs, not every such curve was filed as active; the % refers to the signal ratio). Conditions: GR-bla HeLa, beta-lactamase reporter ratio, 18 h; activation: at 62.4 µM (top of the series). The procedure, abridged:
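Beta-lactamase reporter activity, read as fluorescence intensity, was measured in GR-bla HeLa cells exposed to compounds for 18 h at 37 C and then loaded with LiveBLAzer B/G FRET substrate for 2 h at room temperature.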

Experiment [9] has the same target. As to the kind of experiment: qHTS assay to identify small molecule antagonists of the glucocorticoid receptor (GR) signaling pathway (AID 720692; active = well fitted inhibition curve with a large enough effect in the signal ratio in the repeat runs, not every such curve was filed as active; the % refers to the signal ratio). Summed up:
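Fluorescence from cleaved LiveBLAzer B/G FRET substrate reports GRE-driven beta-lactamase in HeLa cells; compounds are tested against 5 nM dexamethasone (final) over 18 h at 37 C, substrate incubation 2 h at room temperature.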

Experiment [10] is described as follows: qHTS assay to identify small molecule antagonists of the glucocorticoid receptor (GR) signaling pathway - cell viability counter screen (AID 720693). Note: nearly all actives have a fitted effect of over 55% in size.
A short description of experiment [11]: qHTS assay for identifying genotoxic compounds that show differential cytotoxicity against isogenic chicken DT40 cell lines with known DNA damage response pathways - wild type cell line (AID 743012). Note: nearly all actives have a fitted effect of over 60% in size. Note: potency is the fitted concentration of half-maximal effect. The procedure, abridged: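 Quantitative HTS on parental DT40 cells: 40 h compound treatment at 37 C/5% CO2, with viability then determined by CellTiter-Glo luminescence. Values serve as the DNA repair-proficient reference for differential cytotoxicity.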

Experiment [12] in a line: qHTS assay for identifying genotoxic compounds that show differential cytotoxicity against isogenic chicken DT40 cell lines with known DNA damage response pathways - Rev3 mutant cell line (AID 743014). Note: nearly all actives have a fitted effect of over 55% in size. Note: potency is the fitted concentration of half-maximal effect.
Experiment [13] is described as follows: qHTS assay for identifying genotoxic compounds that show differential cytotoxicity against isogenic chicken DT40 cell lines with known DNA damage response pathways - Rad54/Ku70 mutant cell line (AID 743015). Note: nearly all actives have a fitted effect of over 60% in size. Note: potency is the fitted concentration of half-maximal effect.
A short description of experiment [14]: qHTS assay to identify small molecule antagonists of the androgen receptor (AR) signaling pathway - cell viability counter screen (AID 743033; note: nearly all actives have a fitted effect of over 45% in size).
The nature of experiment [15]: qHTS assay to identify small molecule antagonists of the androgen receptor (AR) signaling pathway using the MDA cell line - cell viability counter screen (AID 743041; note: nearly all actives have a fitted effect of over 45% in size). The procedure, abridged:
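Viability counter screen run alongside the AR antagonist reporter: cells seeded 5 h before compound, R1881 added, 16 h incubation at 37C without CO2, fluorescent CellTiter-Fluor signal quantified.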

Experiment [16] can be described thus: qHTS assay to test for compound auto fluorescence at 460 nm (blue) in HepG2 cell free culture (AID 720685). The procedure, abridged:
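Compound (23 nL) or DMSO pinned into cell-free MEM with 10% FBS; blue fluorescence read at 405/460 nm excitation/emission, expressed as auto-fluorescence equivalency to triamterene.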

Experiment [17] concerns the target Androgen receptor (Homo sapiens) (UniProt P10275). As to the kind of experiment: qHTS assay to identify small molecule antagonists of the androgen receptor (AR) signaling pathway (AID 743035; active = well fitted inhibition curve with a large enough effect in the signal ratio in the repeat runs, not every such curve was filed as active; the % refers to the signal ratio). Summed up:
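Cell line: GeneBLAzer AR-UAS-bla GripTite (HEK293). Stimulus: R1881 added after compound. Exposure: 16 h, 37C, 5% CO2. Readout: LiveBLAzer B/G FRET fluorescence after 2 h at room temperature.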

For experiment [18] the target is unchanged. The experiment can be described thus: qHTS assay to identify small molecule agonists of the androgen receptor (AR) signaling pathway (AID 743036; active = well fitted activation curve with a large enough effect in the signal ratio in the repeat runs, with a control signal flat, not every such curve was filed as active; the % refers to the signal ratio). The procedure, abridged: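 Quantitative HTS of the Tox21 10K library in HEK293 cells bearing a stably integrated UAS-controlled beta-lactamase reporter. Compound exposure lasted 16 h at 37C. Reporter activity was detected by FRET substrate fluorescence after 2 h at room temperature.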

Experiment [19] has the same target. The experiment can be described thus: qHTS assay to identify small molecule agonists of the androgen receptor (AR) signaling pathway using the MDA cell line (AID 743040; note: nearly all actives have a fitted effect of over 20% in size). Summed up:
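Luminescence from ONE-Glo, read after 30 min at room temperature, reflects MMTV-driven luciferase in MDA-kb2 cells (AR- and GR-responsive). Treatment lasted 16 h at 37C, 0% CO2.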

For experiment [20] the target is unchanged. The experiment can be described thus: qHTS assay to identify small molecule antagonists of the androgen receptor (AR) signaling pathway using the MDA cell line (AID 743042; note: nearly all actives have a fitted effect of over 55% in size). Summed up:
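MDA-kb2 cells (human breast carcinoma, stably carrying an MMTV-luciferase reporter responsive to AR and GR) were plated at 3,000 cells/well and preincubated 5 hr at 37C, then given compound plus R1881 agonist for 16 h. ONE-Glo luminescence was read.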

Chain of Androgen receptor (Homo sapiens) (P10275 whole entry, looked up): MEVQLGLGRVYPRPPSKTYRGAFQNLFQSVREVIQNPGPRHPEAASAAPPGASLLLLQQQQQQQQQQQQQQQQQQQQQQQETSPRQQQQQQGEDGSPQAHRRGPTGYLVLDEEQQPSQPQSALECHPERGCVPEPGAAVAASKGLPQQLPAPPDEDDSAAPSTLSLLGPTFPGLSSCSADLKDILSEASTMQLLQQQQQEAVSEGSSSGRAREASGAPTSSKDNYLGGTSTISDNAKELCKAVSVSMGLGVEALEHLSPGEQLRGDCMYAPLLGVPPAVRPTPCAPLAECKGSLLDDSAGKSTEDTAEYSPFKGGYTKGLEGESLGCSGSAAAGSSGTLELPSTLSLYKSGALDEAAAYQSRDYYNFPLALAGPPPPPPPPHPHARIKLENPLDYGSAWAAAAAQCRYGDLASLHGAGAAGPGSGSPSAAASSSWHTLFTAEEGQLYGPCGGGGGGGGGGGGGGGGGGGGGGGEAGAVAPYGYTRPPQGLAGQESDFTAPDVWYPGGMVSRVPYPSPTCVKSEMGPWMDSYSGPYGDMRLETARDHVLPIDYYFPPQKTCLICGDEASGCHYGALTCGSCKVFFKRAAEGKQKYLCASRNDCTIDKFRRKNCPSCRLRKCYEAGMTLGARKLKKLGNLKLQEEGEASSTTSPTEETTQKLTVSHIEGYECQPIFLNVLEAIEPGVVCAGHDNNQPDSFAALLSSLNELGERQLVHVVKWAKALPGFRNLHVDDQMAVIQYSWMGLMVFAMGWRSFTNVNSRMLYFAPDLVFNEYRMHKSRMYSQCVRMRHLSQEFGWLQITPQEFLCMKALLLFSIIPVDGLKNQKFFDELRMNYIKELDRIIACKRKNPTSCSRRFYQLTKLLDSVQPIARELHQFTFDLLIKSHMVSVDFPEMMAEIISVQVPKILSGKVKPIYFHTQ
Chain of Glucocorticoid receptor (Homo sapiens) (P04150 whole entry, looked up): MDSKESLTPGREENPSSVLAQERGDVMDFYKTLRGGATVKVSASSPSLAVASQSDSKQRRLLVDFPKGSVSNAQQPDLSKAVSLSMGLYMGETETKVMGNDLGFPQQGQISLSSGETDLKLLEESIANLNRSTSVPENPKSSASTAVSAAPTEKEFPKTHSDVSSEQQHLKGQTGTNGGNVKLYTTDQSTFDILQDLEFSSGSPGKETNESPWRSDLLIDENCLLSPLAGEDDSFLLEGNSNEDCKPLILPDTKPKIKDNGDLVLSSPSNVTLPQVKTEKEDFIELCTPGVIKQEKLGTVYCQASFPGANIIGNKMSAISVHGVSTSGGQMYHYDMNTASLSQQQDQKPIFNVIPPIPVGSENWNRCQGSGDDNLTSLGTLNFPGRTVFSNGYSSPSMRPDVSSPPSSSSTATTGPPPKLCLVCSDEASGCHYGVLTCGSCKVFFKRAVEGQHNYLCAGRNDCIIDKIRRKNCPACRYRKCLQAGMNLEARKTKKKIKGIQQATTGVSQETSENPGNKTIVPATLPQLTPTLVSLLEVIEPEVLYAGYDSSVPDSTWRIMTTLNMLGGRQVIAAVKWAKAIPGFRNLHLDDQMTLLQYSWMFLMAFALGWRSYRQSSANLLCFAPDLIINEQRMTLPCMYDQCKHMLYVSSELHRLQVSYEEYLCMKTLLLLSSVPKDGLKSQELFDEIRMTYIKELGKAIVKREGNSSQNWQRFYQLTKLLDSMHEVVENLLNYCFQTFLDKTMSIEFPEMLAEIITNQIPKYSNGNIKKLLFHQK

As to `O=C(CCCN1CCN2CCCC2C1)c1ccc(F)cc1` (stereo not drawn), the outcome in experiment [1], in [3], in experiment [4] and in experiment [5] was inactive. In addition, the Potency result in experiment [2], in experiment [6], in experiment [7], in experiment [8], in experiment [9] and in [10] was “inactive” throughout. For the same compound, the Potency result in experiment [14] and in experiment [15] was “inactive” each time. The results for the Potency in [11], in experiment [12] and in experiment [13] were 11.9 µM (active), 2.11 µM (active) and 8.41 µM (active), respectively.

For the compound `O=C(O)Cc1nn(Cc2ccc(Br)cc2F)c(=O)c2ccccc12`, the compound was called inactive in experiment [1], in [3], in experiment [4] and in [5]. The Potency result in experiment [2], in experiment [16], in experiment [6], in [10], in experiment [11] and in experiment [12] was “inactive” in each case. In addition, the Potency result in experiment [13], in experiment [14], in experiment [17], in experiment [18], in experiment [19] and in experiment [15] was “inactive” in each case. For the same compound, in experiment [20], the Potency entry is “inactive”.

For the compound `Cc1c(O)c(=O)ccn1C`, the result in [1], in experiment [3], in experiment [4] and in experiment [5] was inactive. Also, the Potency result in [2], in experiment [6], in [8], in [9], in experiment [10] and in experiment [11] was “inactive” in each case. Besides, the Potency result in [13], in experiment [14] and in [15] was “inactive” each time.

As for `NCC(O)CC(=O)O` (stereo not drawn), the call in experiment [1], in experiment [3], in [4] and in experiment [5] was inactive. Besides, the Potency result in [2], in experiment [6], in experiment [7], in experiment [8], in experiment [9] and in experiment [10] was “inactive” in each case. Also, the Potency result in experiment [11], in [12], in experiment [14] and in experiment [15] was “inactive” each time.

On to `COc1c(Br)cc(Br)c(C)c1Br`, for which the compound was called inactive in experiment [1], in experiment [3] and in experiment [4]. The Potency entry in experiment [2], in experiment [16], in [6], in experiment [7], in experiment [8] and in experiment [10] was “inactive” each time. The Potency entry in experiment [11], in experiment [12], in [13], in experiment [14] and in experiment [15] was “inactive” each time.

For `Cc1cn([C@H]2C[C@H](O)[C@@H](CO)O2)c(=O)[nH]c1=O`, the outcome in [1], in experiment [3], in experiment [4] and in experiment [5] was inactive. Besides, the Potency entry in [2], in experiment [6], in experiment [7], in experiment [9], in experiment [10] and in [11] was “inactive” each time. For the same compound, the Potency result in experiment [13] and in [15] was “inactive” throughout.

Consider `CNC(=O)C[C@@H](N)C(=O)N[C@@H](C(=O)N[C@@H]1C(=O)N2[C@@H]1SC(C)(C)[C@@H]2C(=O)O)c1ccc(O)cc1`, for which the outcome in [1], in [3], in experiment [4] and in [5] was inactive. Moreover, the Potency result in experiment [2], in experiment [6], in experiment [7], in experiment [8], in experiment [10] and in [11] was “inactive” each time. Also, the Potency entry in experiment [13], in [14] and in [15] was “inactive” throughout.
